Inconclusive results are not listed. Unmarked numbers belong to inactive results. The call rests on the fitted dose curve; in most records, active means well fitted cell-killing curve with a large enough effect in the repeat runs; inconclusive means weak or mixed curves, or effect the other way; inactive means flat fitted curve, though single readings scatter.
On the % scale 0 is the no-effect control and ±100 the full control effect.

The nature of the experiment: qHTS assay to identify small molecule antagonists of the estrogen receptor alpha (ER-alpha) signaling pathway using the BG1 cell line in the presence of 0.1 nM 17-beta-estradiol - cell viability counter screen (AID 1259241). Further: nearly all actives have a fitted effect of over 40% in size. The conditions noted are these: VM7Luc4E2 (BG1) viability, CellTiter-Fluor protease, 22 h, 0.1 nM estradiol agonist added; series mostly up to 92.4 µM; activity change, negative = cytotoxicity: at the top concentration. From the text:
National Center for Advancing Translational Sciences [NCATS]
NIH Chemical Genomics Center [NCGC]
U.S. Environmental Protection Agency [EPA]
National Institutes of Environmental Health Sciences [NIEHS]
National Toxicology Program [NTP]
U.S. Food and Drug Administration [FDA]
Estrogen receptor (ER), a member of the nuclear hormone receptor plays an important role in development, metabolic homeostasis and reproduction. Two subtypes of ER, ER-alpha and ER-beta, have similar expression patterns with some uniqueness in both types. Endocrine disrupting chemicals (EDCs) and their interactions with steroid hormone receptors like ER causes disruption of normal endocrine function. Therefore, it is important to understand the effect of environmental chemicals in ER signaling pathway. For identifying ER antagonists, VM7Luc4E2 cell line was used to screen against Tox21 compound libraries.
VM7Luc4E2 cell line (provided by Denison MS, University of California) endogenously express full-length ER-alpha and is stably transfected with a plasmid containing four estrogen responsive elements (ERE) upstream of a luciferase reporter gene. The current screening for identification of ER-alpha inhibitors against Tox21 compound libraries used lower concentration (0.1 nM) of 17beta-Estradiol as a stimulator. The cytotoxicity of the Tox21 compound libraries against VM7Luc4E2 cell line was tested by measuring live-cell protease activity using CellTiter-Fluor assay in the same wells.
Tox21 Assay Protocol Summary:
VM7Luc4E2 cells were cultured in phenol red free assay medium containing 10% charcoal stripped FBS for 5 days prior to the assay. The cells were dispensed at 4,000 cells/well in 4 uL of assay medium into white wall/solid-bottom 1536-well plates (Corning Life Sciences, Corning, NY) using a Multidrop Combi (ThermoFisher Scientific, Waltham, MA) dispenser. After the assay plates were incubated at 37C and 5% CO2 for 24 hr, 23 nL of compounds dissolved in DMSO, positive controls or DMSO only was transferred to the assay plates by a Pintool station (Kalypsys, San Diego, CA). The transfer of compounds was followed by the addition of 1 uL of 0.1 nM (final concentration) agonist (17beta-Estradiol)/assay medium using a Flying Reagent Dispenser (FRD, Aurora Discovery, San Diego, CA). The plates were incubated at 37C and 5% CO2 for 22 hr. For cytotoxicity assay, 1 uL of CellTiter-Fluor reagent (Promega Corporation, Madison, WI) was added to each well using the FRD and after 30 min incubation at 37C and 5% CO2, The fluorescence intensity was measured using ViewLux plate reader (PerkinElmer, Shelton, CT).
For `CCCCP(CCCC)CCCC`, the “activity change, negative = cytotoxicity” value is -7.95%. To `COc1cccc(C(=O)NN(C(=O)c2cc(C)cc(C)c2)C(C)(C)C)c1C` belongs -21.8%; to `OC(c1ccc(F)cc1)(c1cncnc1)c1ccccc1Cl` (stereo not given), 0.115%; to `CC1COC2(c3ccccc3Cl)c3cc(Cl)ccc3NC(=O)CN12` (stereo not given), 3.75% [at 42.5 µM].

`O=[N+]([O-])c1cccc(O)c1`: the “activity change, negative = cytotoxicity” value is 0%. The same measure for `Cc1nnc2n1-c1sc(CCC(=O)N3CCOCC3)cc1C(c1ccccc1Cl)=NC2`: -10.1% [at 42.5 µM]. The same measure for `c1cc2c(c(N3CCNCC3)c1)OCCO2`: -3.2% [at 42.5 µM]; for `CCS(=O)(=O)C(C)(C)S(=O)(=O)CC`: 5.21% [at 42.5 µM]. To `CCN(Cc1ccc(Cl)nc1)/C(=C/[N+](=O)[O-])NC` belongs -0.153% [at 42.5 µM]; to `Cc1ncc2n1-c1ccc(Cl)cc1C(c1ccccc1F)=NC2`, -1.73% [at 42.5 µM]; to `CC(=O)CC(c1ccc(Cl)cc1)c1c(O)c2ccccc2oc1=O` (stereo not given), -5.16%. Turning to `O=C(O)C(Br)CBr` (stereo not given), the “activity change, negative = cytotoxicity” value was 11.3%.

For the molecule `COC(=O)c1ccccc1S(=O)(=O)NC(=O)Nc1nc(C)cc(C)n1`, the “activity change, negative = cytotoxicity” value is 1.92%. To `C[N+](=O)[O-]` belongs 7.03%; to `O=C1OC(=O)C2C1C1(Cl)C(Cl)=C(Cl)C2(Cl)C1(Cl)Cl` (stereo not given), -0.114%; to `CS(=O)(=O)c1cc(C(F)(F)F)ccc1C(=O)c1cnoc1C1CC1`, 0.983%. To `O=[N+]([O-])c1cc(Cl)c(Cl)c(Cl)c1` belongs 8.42%. The same measure for `C[C@H]1CCC[C@H](O)CCCCCc2cc(O)cc(O)c2C(=O)O1`: -9.84%; for `Cc1cc(C)nc(Nc2ccccc2)n1`: 0.575%; for `CCOP(=O)(OCC)OP(=O)(OCC)OCC`: 10.3%.

As for `CC(=O)CCc1ccc2c(c1)OCO2`, the “activity change, negative = cytotoxicity” value was -0.391%. The same measure for `O=[N+]([O-])c1cccc2cccnc12`: 14.2%; for `CCC(Cl)[N+](=O)[O-]` (stereo not given): -1.03%; for `C[C@@H]1CN(C2CCC(C#N)(c3ccc(F)cc3)CC2)CC[C@]1(C(=O)O)c1ccccc1` (stereo not given in full): 2.7% [at 42.5 µM].

With `CC1CN1P(=O)(N1CC1C)N1CC1C` (stereo not given), the “activity change, negative = cytotoxicity” value is -0.0348%.

Take `COC(=O)C(c1ccccc1)C1CCCCN1` (stereo not given): the “activity change, negative = cytotoxicity” value is -20.7%. Regarding `CCCSC(=O)Cl`, the “activity change, negative = cytotoxicity” value is 5.19%. In the case of `CCC(=O)c1ccccc1`, the “activity change, negative = cytotoxicity” value is 3.76%. The same measure for `O=C1CN=C(c2ccccc2)c2cc([N+](=O)[O-])ccc2N1`: 5.64% [at 42.5 µM].

Take `N#CCBr`: the “activity change, negative = cytotoxicity” value was 2.85%. As to `CCC(C)(C)c1cc(-n2nc3ccccc3n2)c(O)c(C(C)(C)CC)c1`, the “activity change, negative = cytotoxicity” value is -0.587%. For the molecule `CN1CCC(N(Cc2ccccc2)c2ccccc2)CC1`, the “activity change, negative = cytotoxicity” value was -0.833% [at 42.5 µM]. The same measure for `NC(=O)c1cc([N+](=O)[O-])cc([N+](=O)[O-])c1`: -1.44% [at 42.5 µM]; for `NC1=NC(=O)C(c2ccccc2)O1` (stereo not given): 6.01% [at 42.5 µM]; for `N#Cc1ccncc1`: -8.44%.

In the case of `Cc1ncsc1CCCl`, the “activity change, negative = cytotoxicity” value is 5.64% [at 42.5 µM]. On to `COCC(=O)N(c1c(C)cccc1C)N1CCOC1=O`, for which the “activity change, negative = cytotoxicity” value was -8.41%. On to `CNC(=O)Oc1cccc(C(C)C)c1`, for which the “activity change, negative = cytotoxicity” value is -0.431%. To `c1cc[c]([Hg][c]2ccccc2)cc1` belongs 0.421%; to `CCc1cc2c(s1)-n1c(C)nnc1CN=C2c1ccccc1Cl`, 3.54% [at 42.5 µM].
